The campaign covered roughly 1,100 compounds. About 260 (24%) were called active.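 Rule for the calls: active = surface receptor percent response at or below 58%, roughly 3 SD from nonfluorescent compounds; inactive = the rest.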 The list is a sample of the results.
These molecules were tested against Beta-2 adrenergic receptor (Homo sapiens) (UniProt P07550) (assay: beta2AR agonists via receptor internalization, confirmation, cell-based, FAP fluorogen, flow cytometry, single point, cherry pick 1 (AID 540358)). Settings: Am2.2-beta2AR cells, at 10 µM, active compounds read low.
Chain of Beta-2 adrenergic receptor (Homo sapiens) (P07550 whole entry, looked up): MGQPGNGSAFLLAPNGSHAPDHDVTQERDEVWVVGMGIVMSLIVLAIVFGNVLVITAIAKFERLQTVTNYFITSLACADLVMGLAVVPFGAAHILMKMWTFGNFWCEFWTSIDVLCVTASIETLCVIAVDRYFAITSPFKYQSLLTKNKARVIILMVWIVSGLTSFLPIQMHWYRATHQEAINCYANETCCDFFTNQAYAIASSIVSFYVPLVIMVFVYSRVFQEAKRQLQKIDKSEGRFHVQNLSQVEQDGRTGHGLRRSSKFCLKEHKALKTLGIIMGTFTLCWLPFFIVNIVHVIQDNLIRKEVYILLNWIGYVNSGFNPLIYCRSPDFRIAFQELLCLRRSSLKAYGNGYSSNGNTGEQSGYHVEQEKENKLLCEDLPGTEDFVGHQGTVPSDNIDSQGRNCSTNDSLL

SMILES	percent response (surface receptor)
O=C1NC(=O)C(CCc2ccccn2)(Cc2cccc(Cl)c2Cl)C(=O)N1c1ccc(Br)cc1 (stereo not drawn)	91.2% (inactive)
CC(Cc1ccccc1)NCCC(c1ccccc1)c1ccccc1 (stereo not drawn)	105% (inactive)
CCC(=O)c1ccc(OCC(=O)N2CCN(CC(=O)Nc3ccc(C)cc3)CC2)cc1	10.7% (active)

— PubChem BioAssay AID540358 (NMMLSC, 2011)
